# Data from PubChem BioAssay (EPA / NIEHS).
# Activity calls are given as the source filed them. How the source made its calls: active means hit-call score of the fitted dose curve at least 0.9, where 1 is the maximum; inactive means score below 0.9.
# Experiment: CCTE_Padilla_ZF_Score.Spine: CCTE's 144 Hour Post-fertilization zebrafish Assay Score for Spine Malformation, Padilla Lab (AID 2284407)
# Experimental: CCTE_Padilla_ZF_Phenotype_Score is a whole embryo, multiplexed assay using zebrafish ova exposed for 144 hours post fertilization on a 96-well plate.CCTE_Padilla_ZF_Score.Spine is one of one assay component(s) measured or calculated from the CCTE_Padilla_ZF_Phenotype_Score assay. It is designed to make measurements of zebrafish development as detected with brightfield microscopy of developing zebrafish embryos.Data from the assay component CCTE_Padilla_ZF_Score.Spine was analyzed into 1 assay endpoints. This assay endpoint, CCTE_Padilla_ZF_Score.Spine, was analyzed in the positive analysis fitting direction relative to DMSO as the negative control and baseline of activity. Using a type of viability reporter, gain-of-signal activity can be used to understand changes in developmentals as they relate to the whole embryo. To generalize the intended target to other relatable targets, this assay endpoint is annotated to the zebrafish development intended target family, where the subfamily is body axis morphogenesis.
# Zebrafish husbandry: Wild type adult zebrafish (Danio rerio; undefined outbred stock obtained from Aquatic Research Organisms, Hampton, NH, 03842) were housed in an AAALAC-approved animal facility at 28C with a 14:10 h light: dark cycle (lights on at 08:30 h). Adult fish (2-3 females per male; density = 15-20 adults per tank) were kept in one of several 9-liter (L) flow-through colony tanks (Aquaneering Inc., San Diego, CA). All adults in a colony tank were placed in a 2 L (static) breeding tank (Aquatic Habitats, Apopka, FL) one hour prior to light onset. Typically, adults from two to three colony tanks were mated on the same day. Two hours after light onset the adults were returned to the colony tank. All embryos were gathered from each breeder tank, pooled, and placed in a 28C water bath for 2 h, followed by two washes with 0.06% bleach (v/v) in 10% Hanks' Balanced Salt Solution (13.7 mM NaCl 0.54 mM KCl, 25 uM Na2HPO4, 130 uM CaCl2 100 um MgSO4 and 420 um NaHCO3,), hereafter referred to as Hanks' solution, for 5 min in order to remove any residual bacteria or fungi. Immediately following washing, the embryos were examined, and healthy embryos were separated from dead or unfertilized eggs and moved into fresh Hanks'. Chemical exposures: Zebrafish embryos were exposed in 96-well plates. Between 6- and 8-hours post fertilization (hpf), healthy embryos (with chorions) were transferred, one embryo per well, into 96 well (0.5 mL) microtiter plates (Cell Culture-Treated, Flat-Bottom Microplate 96 well [Corning Costar, Kennebunk, ME; Cat 09-761-145]) filled with 200 uL of Hanks' solution. A random number generator was used to assign the order in which the rows of embryos were plated in 96 well plates each week. After plating, the embryos were dosed with 0.8 uL of the chemical dosing solution then immediately sealed with AlumaSeal II (Excel Scientific Inc, Victorville, CA) to prevent volatilization of the chemicals, and then placed in a leakproof secondary container. These containers were placed in an incubator maintained on a 14:10 h light: dark cycle at 26C for rearing. On 5 dpf, live larvae were gently moved out of the plate with test chemicals and into a new 96 well mesh plate (Millipore Corp., Bedford, MA) with just the Hanks' solution. Once within the mesh well plate, the animals were rinsed with 400 uL of fresh Hanks' three times, and then the plates were covered with a non-adhesive material (Microseal A, BioRad, Hercules, CA), plate lid added, and then plate sides wrapped in Parafilm (PM992, Bermis Company, Neenah, WI), and returned to the incubator. […]
row,SMILES,outcome
1,FC(F)(F)C(F)(F)C(F)(F)CI,inactive
2,FC(F)(F)C(F)(F)C(F)(F)C(F)(F)C(F)(F)C(F)(F)C(F)(F)C(F)(F)CCS,inactive
3,O=C(O)C(F)(F)C(F)(F)C(F)(F)C(F)(F)F,inactive
4,O=S(=O)(OCCOC(F)(F)F)C(F)(F)F,inactive
5,FC(F)(F)C(F)(F)C(F)(F)C(F)(F)C(F)(F)C(F)(F)CCS,inactive
6,FC(F)(F)C(F)(F)C(F)(F)C(F)(F)C(F)(F)C(F)(F)C(F)(F)C(F)(F)F,inactive
7,Cc1ccc(S(=O)(=O)OCC(F)(F)C(F)(F)C(F)(F)C(F)(F)C(F)(F)C(F)F)cc1,inactive
8,FC(F)(F)C(F)(F)C(F)(F)C(F)(F)C(F)(F)CCI,inactive
9,FC(F)(F)C(F)(F)C(F)(F)C(F)(F)C(F)(F)C(F)(F)CC1CO1 (stereo not given),inactive
10,OCC(F)(F)C(F)(F)C(F)(F)C(F)(F)C(F)(F)C(F)F,inactive
11,O=C(O)C(F)(F)C(F)(F)OC(F)(F)F,inactive
12,C=CC(F)(F)C(F)(F)C(F)(F)C(F)(F)C(F)(F)C(F)(F)C(F)(F)C(F)(F)F,inactive
13,O=C(O)C(F)(F)C(F)(F)C(F)(F)F,inactive
14,O=C(O)C(F)(F)C(F)(F)C(F)(F)C(F)(F)C(F)(F)C(F)(F)C(F)(F)C(F)(F)C(F)(F)C(F)(F)C(F)(F)C(F)(F)F,inactive
15,O=S(=O)(OCC(F)F)C(F)(F)F,inactive
16,C=C(C)C(=O)OCC(F)(F)C(F)(F)C(F)(F)C(F)(F)C(F)(F)C(F)(F)C(F)(F)F,inactive
17,O=C(O)C=C(C(F)(F)F)C(F)(F)F,inactive
18,CCO[Si](CCC(F)(F)C(F)(F)C(F)(F)C(F)(F)C(F)(F)C(F)(F)F)(OCC)OCC,inactive
19,O=C(CC(=O)C(F)(F)C(F)(F)F)C(F)(F)F,inactive
20,FC(F)(Br)C(F)(F)C(F)(F)C(F)(F)C(F)(F)C(F)(F)Br,inactive

row,SMILES,outcome
1,O=C(O)C(F)(OC(F)(F)C(F)(OC(F)(F)C(F)(OC(F)(F)C(F)(F)C(F)(F)F)C(F)(F)F)C(F)(F)F)C(F)(F)F (stereo not given),inactive
2,FC(F)(F)C(F)(F)C(F)(F)C(F)(F)C(F)(F)C(F)(F)C(F)(F)Br,inactive
3,NC(=O)C(F)(F)C(F)(F)C(F)(F)C(F)(F)F,inactive
4,O=P(O)(O)OCCC(F)(F)C(F)(F)C(F)(F)C(F)(F)C(F)(F)C(F)(F)F,inactive
5,O=C(O)C(F)(F)C(F)(F)C(F)(F)C(F)(F)C(F)(F)C(F)(F)C(F)(F)C(F)(F)C(F)(F)C(F)(F)C(F)(F)C(F)(F)C(F)(F)F,inactive
6,FC(F)(F)C(F)(F)CNCC(F)(F)C(F)(F)F,inactive
7,OCC(F)(F)C(F)(F)C(F)(F)C(F)(F)C(F)(F)C(F)(F)F,inactive
8,OCCCC(F)(F)C(F)(F)C(F)(F)F,inactive
9,O=C(O)C(F)(OC(F)(F)C(F)(OC(F)(F)C(F)(F)C(F)(F)F)C(F)(F)F)C(F)(F)F (stereo not given),inactive
10,FC(F)(F)C(F)(F)C(F)(F)N(C(F)(F)C(F)(F)C(F)(F)F)C(F)(F)C(F)(F)C(F)(F)F,inactive
11,O=C(O)C(F)(F)C(F)(F)C(F)(F)C(F)(F)C(F)(F)C(F)(F)C(F)(F)C(F)(F)Cl,inactive
12,C=CC(=O)OCC(F)(F)C(F)(F)C(F)(F)C(F)(F)C(F)(F)C(F)(F)C(F)(F)F,inactive
13,N=C(N)C(F)(F)C(F)(F)C(F)(F)C(F)(F)C(F)(F)C(F)(F)C(F)(F)F,inactive
14,O=S(=O)(O)C(F)(F)C(F)(F)C(F)(F)C(F)(F)C(F)(F)C(F)(F)C(F)(F)F,inactive
15,FC(F)(I)C(F)(F)C(F)(F)C(F)(F)I,inactive
16,CC(C)(C)C(=O)CC(=O)C(F)(F)C(F)(F)C(F)(F)F,inactive
17,FC(F)(F)C(F)(F)C(F)(F)C(F)(F)C(F)(F)C(F)(F)C(F)(F)I,inactive
18,OCCCC(F)(F)C(F)(F)C(F)(F)C(F)(F)C(F)(F)C(F)(F)C(F)(F)F,inactive
19,O=C(Cl)C(F)(F)C(F)(F)C(F)(F)C(F)(F)C(F)(F)C(F)(F)C(F)(F)C(F)(F)F,inactive
20,C=C(C)C(=O)OCC(F)(F)C(F)(F)C(F)(F)F,inactive
